Test results reported in PubChem BioAssay (Tox21).
A number with no mark means an inactive call. Results filed as inconclusive are left out. Entries that show only a call come without a potency. Activity calls are given as the source filed them. Unless noted, calls come from the whole dose curve; as a rule, active = well fitted curve in the direction sought with a large enough effect in the repeat runs; inconclusive = weak or mixed curves; inactive = no such curve, though single readings can be large; an effect the other way counts as inactive or inconclusive.

Assays:
[1] = target: Luciferin 4-monooxygenase (Photinus pyralis) (UniProt P08659); assay: qHTS assay to identify small molecule inhibitors of firefly luciferase (AID 1224835); note: nearly all actives have a fitted effect of over 25% in size; note: potency is the fitted concentration of half-maximal effect
Luciferin 4-monooxygenase (Photinus pyralis), sequence (P08659 whole entry, looked up): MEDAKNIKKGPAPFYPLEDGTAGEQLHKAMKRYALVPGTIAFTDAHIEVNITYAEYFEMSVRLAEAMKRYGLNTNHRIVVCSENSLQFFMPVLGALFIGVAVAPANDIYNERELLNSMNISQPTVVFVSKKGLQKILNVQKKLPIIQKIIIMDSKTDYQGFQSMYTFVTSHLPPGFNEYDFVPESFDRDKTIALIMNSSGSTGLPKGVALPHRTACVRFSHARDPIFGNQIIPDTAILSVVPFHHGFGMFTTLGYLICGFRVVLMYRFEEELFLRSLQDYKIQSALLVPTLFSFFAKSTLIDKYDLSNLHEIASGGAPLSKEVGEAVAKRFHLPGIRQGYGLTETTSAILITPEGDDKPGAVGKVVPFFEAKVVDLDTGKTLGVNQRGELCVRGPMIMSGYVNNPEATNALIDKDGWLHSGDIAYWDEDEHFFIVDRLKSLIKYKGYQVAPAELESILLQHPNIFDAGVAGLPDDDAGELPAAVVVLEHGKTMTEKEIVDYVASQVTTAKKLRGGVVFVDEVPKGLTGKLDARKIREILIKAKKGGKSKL
Outline: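 Quantitative HTS format; KM concentrations of both substrates. Purified P. pyralis FLuc activity quantified from luminescence images.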

[2] = qHTS assay to identify small molecule antagonists of the constitutive androstane receptor (CAR) signaling pathway - cell viability counter screen (AID 1224837); note: nearly all actives have a fitted effect of over 45% in size; note: potency is the fitted concentration of half-maximal effect
Outline: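 Counter screen run in HepG2-CYP2B6-hCAR cells: 4 hr settle, compound titration (15 concentrations) with 50 nM CITCO, 23 hr at 37 C/5% CO2, CellTiter-Fluor fluorescence.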

[3] = target: Nuclear receptor subfamily 1 group I member 3 (Homo sapiens) (UniProt Q14994); assay: qHTS assay to identify small molecule antagonists of the constitutive androstane receptor (CAR) signaling pathway (AID 1224838); note: nearly all actives have a fitted effect of over 40% in size; note: potency is the fitted concentration of half-maximal effect
Nuclear receptor subfamily 1 group I member 3 (Homo sapiens), sequence (Q14994 whole entry, looked up): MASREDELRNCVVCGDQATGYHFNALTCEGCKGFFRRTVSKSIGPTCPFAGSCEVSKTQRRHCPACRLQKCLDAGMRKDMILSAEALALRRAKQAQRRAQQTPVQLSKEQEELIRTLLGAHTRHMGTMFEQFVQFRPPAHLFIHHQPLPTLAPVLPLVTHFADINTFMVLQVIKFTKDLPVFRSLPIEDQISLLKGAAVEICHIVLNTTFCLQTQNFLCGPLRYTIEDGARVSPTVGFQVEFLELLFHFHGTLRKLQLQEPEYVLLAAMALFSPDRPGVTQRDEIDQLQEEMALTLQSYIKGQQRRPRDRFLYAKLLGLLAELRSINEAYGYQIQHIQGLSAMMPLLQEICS
Outline: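 Cell line: HepG2 double-stable for hCAR and CYP2B6-2.2kb reporter. Agonist: CITCO, 50 nM final. Compounds: 15 concentrations, 24 h, 37 C. Detection: ONE-Glo luminescence.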

[4] = target: Thyrotropin receptor (Homo sapiens) (UniProt P16473); assay: qHTS assay to identify small molecule agonists of the thyroid stimulating hormone receptor (TSHR) signaling pathway (AID 1224843; calls by dose curve; note: nearly all actives have a fitted effect of over 45% in size; note: potency is the fitted concentration of half-maximal effect)
Thyrotropin receptor (Homo sapiens), sequence (P16473 whole entry, looked up): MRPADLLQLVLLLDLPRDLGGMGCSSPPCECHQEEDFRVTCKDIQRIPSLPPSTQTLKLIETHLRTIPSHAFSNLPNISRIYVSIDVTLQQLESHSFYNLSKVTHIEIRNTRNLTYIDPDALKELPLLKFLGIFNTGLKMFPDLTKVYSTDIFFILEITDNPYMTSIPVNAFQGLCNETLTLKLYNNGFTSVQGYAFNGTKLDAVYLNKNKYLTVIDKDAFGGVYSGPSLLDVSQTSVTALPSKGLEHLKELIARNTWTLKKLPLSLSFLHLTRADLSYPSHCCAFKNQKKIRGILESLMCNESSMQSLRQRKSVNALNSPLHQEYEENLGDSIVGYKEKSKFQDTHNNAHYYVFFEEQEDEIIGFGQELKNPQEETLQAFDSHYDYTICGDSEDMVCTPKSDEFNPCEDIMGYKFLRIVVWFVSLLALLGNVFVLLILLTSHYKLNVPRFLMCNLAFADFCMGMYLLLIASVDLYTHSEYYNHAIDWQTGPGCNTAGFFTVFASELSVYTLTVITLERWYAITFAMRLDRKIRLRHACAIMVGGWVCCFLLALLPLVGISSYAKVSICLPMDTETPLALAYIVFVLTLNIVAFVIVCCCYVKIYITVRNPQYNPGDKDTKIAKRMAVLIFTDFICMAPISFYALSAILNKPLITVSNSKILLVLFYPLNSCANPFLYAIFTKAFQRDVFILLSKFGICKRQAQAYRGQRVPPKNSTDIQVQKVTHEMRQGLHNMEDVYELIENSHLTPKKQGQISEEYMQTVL
Outline: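 TSHR-expressing HEK293 cells (800 per well) were exposed to compounds for 30 min at room temperature. cAMP was then detected by HTRF competition with cAMP-d2 and anti-cAMP cryptate, read after 1 h at room temperature. Fifteen concentrations, triplicate.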

[5] = qHTS assay to identify small molecule agonists of H2AX - cell viability counter screen (AID 1224847; calls by dose curve; note: nearly all actives have a fitted effect of over 30% in size; note: potency is the fitted concentration of half-maximal effect)
Outline: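 Wild-type CHO-K1 cells (10% FBS medium) were plated overnight at 37C, exposed to compounds at 15 concentrations for 3 hr at 37C (0.76% DMSO final), and viability was read as CellTiter-Glo luminescence after 30 min at room temperature.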

[6] = qHTS RealTime-Glo MT Cell Viability Assay in HepG2 cells - 24 hour (AID 1224867); note: nearly all actives have a fitted effect of over 50% in size; note: potency is the fitted concentration of half-maximal effect
Outline: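 HepG2 cells (600/well) were dispensed with RealTime-Glo reagents, incubated 5 h at 37 °C, then treated with compounds in DMSO for up to 40 h. Nonlytic NanoLuc luminescence reflecting viable cells was read at each stated time point.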

[7] = A CellTox Green Cytotoxicity Assay to monitor cytotoxicity in HEK293 cells - 0 hour (AID 1224869); note: nearly all actives have a fitted effect of over 50% in size
Outline: (§1)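 Fluorescence intensity, read at 0, 8, 16, 24, 32 and 40 h of compound treatment, reflected dye binding to DNA of dead HEK293 cells; compounds (23 nL, DMSO) were added 5 h after plating cells with reagent.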

[8] = qHTS RealTime-Glo MT Cell Viability Assay in HepG2 cells - 40 hour (AID 1224870); note: nearly all actives have a fitted effect of over 50% in size; note: potency is the fitted concentration of half-maximal effect
Outline: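 HepG2 cells mixed with RealTime-Glo MT reagents (NanoLuc plus cell-permeant prosubstrate) were seeded at 600 cells/well, incubated 5 h at 37 C/5% CO2, then pinned with compounds in DMSO; nonlytic luminescence tracked viability during 40 h treatment.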

[9] = A CellTox Green Cytotoxicity Assay to monitor cytotoxicity in HEK293 cells - 40 hour (AID 1224871); note: nearly all actives have a fitted effect of over 45% in size; note: potency is the fitted concentration of half-maximal effect
Outline: as §1

[10] = target: Nuclear receptor subfamily 1 group I member 3 (Homo sapiens) (UniProt Q14994); assay: qHTS assay to identify small molecule agonists of the constitutive androstane receptor (CAR) signaling pathway (AID 1224839); note: nearly all actives have a fitted effect of over 15% in size; note: potency is the fitted concentration of half-maximal effect;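 for activation: HepG2 cells stably carrying human CAR and a CYP2B6 luciferase reporter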
Outline: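 HepG2 cells stably expressing hCAR and a CYP2B6-2.2kb luciferase reporter were treated with compounds at 15 concentrations plus 0.75 uM PK11195 (final) for 24 h at 37 C; luminescence was read after ONE-Glo addition.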

[11] = qHTS assay to identify small molecule agonists of the hypoxia (HIF-1) signaling pathway - cell viability counter screen (AID 1224844; calls by dose curve; note: nearly all actives have a fitted effect of over 50% in size; note: potency is the fitted concentration of half-maximal effect)
Outline: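 Cells (HRE-bla ME-180, 2,000 per well) sat 5 hrs at 37C, got compound for 17 hrs, were read for CCF4-AM FRET, and were finally lysed with CellTiter-Glo for a 30 min room-temperature luminescence read.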

[12] = qHTS assay to identify small molecule agonists of H2AX (AID 1224845; active = well fitted activation curve with a large enough effect in the signal ratio in the repeat runs, not every such curve was filed as active; the % refers to the signal ratio)
Outline: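 Wild-type CHO-K1 cells plated overnight, then exposed 3 hr at 37C to compounds at 15 concentrations (0.76% DMSO). Lysed, then HTRF anti-pH2AX(S139)-cryptate/anti-H2AX-d2 detection after 24 hr at room temperature; emissions 665 and 620 nm.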

[13] = qHTS assay to identify small molecule agonists of the hypoxia (HIF-1) signaling pathway (AID 1224846; active = well fitted activation curve with a large enough effect in the signal ratio in the repeat runs, not every such curve was filed as active; the % refers to the signal ratio)
Outline: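 A low-serum medium (0.5% dialyzed FBS) holding 2,000 HRE-bla ME-180 cells per well is preincubated for 5 hrs, dosed with compounds by pintool, and kept a further 17 hrs at 37C, 5% CO2 before CCF4-AM FRET detection of beta-lactamase.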

[14] = qHTS RealTime-Glo MT Cell Viability Assay in HEK293 cells - 32 hour (AID 1224868); note: nearly all actives have a fitted effect of over 50% in size; note: potency is the fitted concentration of half-maximal effect
Outline: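 HEK293 cells seeded with NanoLuc/prosubstrate reagent, rested 5 h at 37 C, then dosed and kept at 37 C up to 40 h. Nonlytic real-time luminescence from viable cells read at 0, 8, 16, 24, 32 and 40 h.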

[15] = qHTS assay to identify small molecule antagonists of the estrogen related receptor signaling pathway with the pleiotropic PPARgamma coactivator (PGC) from Tox21 10K library (AID 1224841; call rule not given here)
Outline: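 qHTS antagonist format: PGC/ERR cells, 2k/well, compound in DMSO by pin transfer after 6 h attachment, 18 h treatment at 37 C, One-Glo luminescence read at 30 min.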

[16] = qHTS assay to identify small molecule agonists of the estrogen related receptor signaling pathway with the pleiotropic PPARgamma coactivator (PGC) from Tox21 10K library (AID 1224842); note: nearly all actives have a fitted effect of over 15% in size
Outline: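 PGC/ERR reporter cells (NTP line) were seeded 2,000 per well, rested 6 h at 37 C/5% CO2, then pin-dosed with compounds in DMSO for 18 h at 37 C; luciferase read by One-Glo luminescence after 30 min at room temperature.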

[17] = qHTS assay to identify small molecule antagonists of the estrogen related receptor (ERR) signaling pathway from Tox21 library (AID 1224848)
Outline: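 Cells: ERR line, 2,000/well; 6 h preincubation 37 C/5% CO2. Cpd in DMSO via pin tool; 18 h, 37 C. ONE-Glo, 30 min RT, luminescence.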

[18] = qHTS assay to identify small molecule agonists of the estrogen related receptor (ERR) signaling pathway from Tox21 library (AID 1224849; calls by dose curve; note: nearly all actives have a fitted effect of over 15% in size); settings: ERR reporter cell line, ONE-Glo luciferase, 18 h; at 92.4 µM (top of the series) unless noted
Outline: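 Screening used an NTP-provided ERR luciferase cell line. Compounds in DMSO were added 6 h after seeding and left 18 h at 37 C before a 30 min ONE-Glo step and luminescence reading.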

[19] = qHTS assay to identify small molecule antagonists of the estrogen related receptor signaling pathway with the pleiotropic PPARgamma coactivator (PGC) from Tox21 10K library - cell viability counter screen (AID 1224840; active = well fitted cell-killing curve with a large enough effect in the repeat runs, not every such curve was filed as active; note: nearly all actives have a fitted effect of over 40% in size; note: potency is the fitted concentration of half-maximal effect)
Outline: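 Following seeding of 2,000 PGC/ERR cells/well and 6 hours' incubation, test compounds were delivered in DMSO. The plates then sat 17.5 hours at 37 C before a fluorogenic live-cell protease reagent (CellTiter-Fluor) was read after 30 min.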

## COc1ccc(-n2nc(CCC(=O)N(C)O)cc2-c2ccc(Cl)cc2)cc1
[1]
  Potency: inactive
[2]
  Potency: inactive
[3]
  Potency: inactive
[4]
  Potency: inactive
[5]
  Potency: inactive
[6]
  Potency: inactive
[7]
  Potency: inactive
[8]
  Potency: inactive
[9]
  Potency: inactive

## C=C(C)C(=O)OCCC[Si](Cl)(Cl)Cl
[1]
  Potency: inactive
[2]
  Potency: inactive
[3]
  Potency: inactive
[10]
  Potency: inactive
[4]
  Potency: inactive
[11]
  Potency: inactive
[12]
  Potency: inactive
[13]
  outcome: inactive
[5]
  Potency: inactive
[6]
  Potency: inactive
[14]
  Potency: inactive
[7]
  Potency: inactive
[8]
  Potency: inactive
[9]
  Potency: inactive

## O=C(Nc1ccc(Cl)cc1)Nc1ccc(Cl)c(C(F)(F)F)c1
[1]
  Potency: 34.7 µM (active)
[3]
  Potency: 16.8 µM (active)
[10]
  Potency: inactive
[15]
  Potency: 5.31 µM (active)
[16]
  Potency: inactive
[4]
  Potency: inactive
[11]
  Potency: 26.8 µM (active)
[12]
  Potency: inactive
[5]
  Potency: 22 µM (active)
[17]
  Potency: 3.76 µM (active)
[18]
  activity change, positive = activation: -40.9% [at 42.5 µM]
[14]
  Potency: 4.77 µM (active)
[7]
  Potency: inactive

## CCCOc1sc(C(=O)N2CCC(c3cc(CN)ccc3F)CC2)c(C)c1Br
[1]
  Potency: inactive
[2]
  Potency: 62.8 µM (active)
[10]
  Potency: inactive
[19]
  Potency: 56 µM (active)
[11]
  Potency: 28.3 µM (active)
[5]
  Potency: 46.3 µM (active)
[17]
  Potency: 49.9 µM (active)
[18]
  activity change, positive = activation: -71.6%
[6]
  Potency: 22.5 µM (active)
[14]
  Potency: 22.5 µM (active)
[7]
  Potency: inactive
[8]
  Potency: 28.3 µM (active)
[9]
  Potency: 31.8 µM (active)

## O=C(O)c1cccc(Cl)n1
[1]
  Potency: inactive
[2]
  Potency: inactive
[19]
  Potency: inactive
[4]
  Potency: inactive
[12]
  Potency: inactive
[13]
  outcome: inactive
[5]
  Potency: inactive
[6]
  Potency: inactive
[14]
  Potency: inactive
[8]
  Potency: inactive

## CC(O)C#CC(C)O (configuration not stated)
[1]
  Potency: inactive
[2]
  Potency: 53.9 µM (active)
[10]
  Potency: inactive
[7]
  Potency: inactive
[9]
  Potency: 54.4 µM (active)

## C=C[C@](C)(O)CC[C@@H]1[C@@]2(C)CCCC(C)(C)[C@@H]2CC[C@@]1(C)O
[1]
  Potency: inactive
[10]
  Potency: inactive
[19]
  Potency: 61.1 µM (active)
[16]
  Potency: inactive
[4]
  Potency: 19.3 µM (active)
[11]
  Potency: 49 µM (active)
[12]
  Potency: inactive
[5]
  Potency: 113 µM (active)
[17]
  Potency: 27.3 µM (active)
[18]
  activity change, positive = activation: -46.9%
[6]
  Potency: 49 µM (active)
[14]
  Potency: 21.9 µM (active)
[7]
  Potency: inactive
[8]
  Potency: 54.9 µM (active)
[9]
  Potency: 43.6 µM (active)

## CN(C)c1ccc(N=Nc2ccccc2C(=O)O)cc1
[1]
  Potency: 3.17 µM (active)
[3]
  Potency: inactive
[10]
  Potency: 10.9 µM (active)
[19]
  Potency: 27.3 µM (active)
[14]
  Potency: inactive
[7]
  Potency: inactive

## CCCCCCCC(OC)OC
[1]
  Potency: inactive
[2]
  Potency: inactive
[10]
  Potency: inactive
[4]
  Potency: inactive
[12]
  Potency: inactive
[13]
  outcome: inactive
[5]
  Potency: inactive
[6]
  Potency: inactive
[14]
  Potency: inactive
[7]
  Potency: inactive
[9]
  Potency: inactive

## Nc1ncnc2c1ncn2[C@@H]1O[C@H](COP(=O)(O)O)[C@@H](O)[C@H]1O
[1]
  Potency: inactive
[2]
  Potency: inactive
[3]
  Potency: inactive
[10]
  Potency: inactive
[4]
  Potency: inactive
[11]
  Potency: inactive
[12]
  Potency: inactive
[5]
  Potency: inactive
[14]
  Potency: inactive
[8]
  Potency: inactive
[9]
  Potency: inactive
